This is an account of results in the supplement of paper PMC6555819.

The subject of this test is LXRa homodimer (NR concentration 270 nM). The test is described as follows: PBM binding z-score (relative to random genomic background probes); higher = stronger binding; sequences stand for … in GC…GCGATTGACAGCGTAGAATGAAGG
In short, it runs like this:
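Regression normalization was applied to scanned fluorescence from custom Agilent 4×180K protein-binding microarrays. Before scanning, arrays were incubated 1 h with ligand-free nuclear receptor dimers, and binding was detected with antibodies against each partner (one per run). Binding z-scores use the random background probes as reference.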
AGAACGAGGGCAATGAGTTGATAACACGGGTGGC had a PBM binding z-score of -0.716.
ACTAGCAGGCCAAGGGTCAATCAAGATTAGTCCG had a PBM binding z-score of 0.134.
The value for AATACAGGGTCATCGTAGGCCAGTGTACGCACAG was 2.35; that for TGTCAAAGTTCAAAGGCAACGTAAGTATCCACAC was 4.08.
TGGCCTAGGTCATTGGGCCAGTATAGTACGCATC returned a PBM binding z-score of -0.242.
For ATCGAAAGGTCGGCGAGGTGAGTATACACCGTTT, the PBM binding z-score is -0.167.
Under CCTAGTTGGTCAAGAGGTCACACACCGGATATGA stands 3.61; under TCTGCTAGGTCAGCTGGTCAGCTAACGAGCTGCC, -1.11.
The value for CCGACTGGAGCAGAAAGGTTACCATACCATCCGG was -0.0298; that for CAAACTAGGTCACCTGAAGGTCAAAGTCCGCATG was 5.41; that for GCCACTGGGGCATCAGCAGGTTACCATAACTTAA was -0.158.
In turn, CAGCCTAGGTCAGGGCCAATATAGGAGGAACGTT yielded a PBM binding z-score of -0.284.
The value for CTGAGTAGGTTATGGGGCATTCAGGCAACGGTGA was 0.0598; that for CGACCAAGGTCAAAGGTCAGTGAAGAGATGACGG was 3.14; that for ACTCGTAGGACAAAGGTCAGAGCTACGCCAGTGA was 1.39.
The value for GGTACGAGGGCAAGTTGATAGCAGAGTTTGATGG was -0.268; that for CTCGAAAGGTCGTTCTCAGGTGAGTATACCAAAC was 1.08; that for AGTACAGGGTCATCGTAGGCCAGAGTACGCACAG was 0.868.
The value for TCTTGTGGATCAGCAGGTTAAGAAAGCTGGCCAA was -0.184; that for TTACCAAGGTGAGCAGAGGTCGTTGATCCAACTC was -0.283.
For the sequence GCGACAGGGGCATCAGCAGGTTACCATAACTTAA, the PBM binding z-score was -0.329.
Under TCATATAGTTAAAAGGTGAAAGTCGGTGTGGTAA stands 0.272.
Consider TCGAGTAGGTTAGGGGCATTCAAAATGGCGTCGA, for which the PBM binding z-score is -0.23.
The value for TCTCGGTGGACACGAAAGGTCAGAGCTCGACATC was 2.21.
Consider TGAATGAGGTTATAAGATCAGCGAACGTTGCAAA, for which the PBM binding z-score is -0.415.
The value for GCTTGTAGATTAAGGTTAAGAAAGACTAAGCTAA was -0.399; that for CGAAGTAGGTCAAGGACAGTGAATCTCCGCACGC was 0.0941.
Under ACTAGAAGGCCAAGTTTGGGTCACTCAAACAAAG stands -0.0475; under CCTACTGGGCCACGGAAGGTCATTGATTCAGTGA, 2.27; under TCTAGTAGATCAATAGAGGTTAAGAAAGTGCGCT, 0.28.
Under AATACAGGGTCATCGTCGGCCAGAGTACGCACAG stands 2.78; under TGAATGAGGTTATAAGATCAGGGATCGTTGCAAA, -0.202.
ATAGAAAGGTCGAGGTGAGTATAGAGAAAGGGAA: the PBM binding z-score was 0.369.
Under ATCTCTAGGTAAAAGTTCAGTCAATCCCGAGGAT stands 1.79; under CCTTAAGGGTCAAGGTTATAGCACGGGTGGTACG, 1.06.
As for CTCGAAAGGTCGTGCTCAGGTGAGTATACCAAAC, the PBM binding z-score was found to be 0.432.
Under ACAGACAGTTGAGTGAAGGTAACTCAGCTGGACG stands -0.198.
In turn, GCTGCTAGGTTAGGTTGGTCAGCTAACGGGTACG had a PBM binding z-score of -0.358.
Under CGTCCAAGGTCAAGGGTCAGTGAAGAGATGACGG stands 1.02.
